High-throughput results as filed in PubChem.
D1 antagonist = blocks dopamine activation of the human D1 receptor; P21728; HEK293 TREx D1 cells, calcium flux, dopamine EC80; stronger effect = lower value; activity change, negative = inhibition, % at 10 µM; 3.2% of 360,000 active; AID 504652; in the data active = activity change below about -30%
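After overnight tetracycline induction at 30 C, force-coupled D1 HEK293 cells took up a no-wash calcium dye at room temperature. Compounds were added and monitored 180 s, and the response to EC80 dopamine was then recorded.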
D1 agonist = agonists of human D1 dopamine receptor; P21728; HEK293 T-REx D1 cells, calcium flux, agonist mode; activation, % at 2 µM; 1% of 360,000 active
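Tetracycline-induced HEK293 TREx D1 cells, force-coupled to calcium signalling, were dye-loaded with a no-wash calcium kit. Compound was pin-added after a 10 s baseline. Fluorescence was read kinetically at 1 cycle/s for 180 s, with calcium rises flagged as agonism.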
D1 PAM = human D1 dopamine receptor positive modulation; HEK293 TREx D1 cells, calcium flux, dopamine EC20 potentiation; potentiation, % at 10 µM; P21728; AID 504651; 0.036% of 360,000 active; in the data active = potentiation above about 30%
TRHR agonist = agonists of human TRH receptor | TRHR cells, calcium flux fluo-8, FDSS agonist mode | activation, % at 2 µM | 0.18% of 360,000 active
Target sequence (P34981 whole entry, looked up): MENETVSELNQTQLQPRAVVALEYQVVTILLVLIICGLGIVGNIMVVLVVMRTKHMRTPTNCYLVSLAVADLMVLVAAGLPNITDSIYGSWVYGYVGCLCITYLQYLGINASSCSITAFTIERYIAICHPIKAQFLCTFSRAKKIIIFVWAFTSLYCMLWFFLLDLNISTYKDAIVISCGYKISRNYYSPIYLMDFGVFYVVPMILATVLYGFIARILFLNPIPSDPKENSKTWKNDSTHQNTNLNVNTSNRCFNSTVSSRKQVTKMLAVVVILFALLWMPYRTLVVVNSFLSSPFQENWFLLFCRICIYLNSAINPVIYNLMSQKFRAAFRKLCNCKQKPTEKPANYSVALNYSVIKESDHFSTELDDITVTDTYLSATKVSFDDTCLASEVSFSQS
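Fluo-8-loaded TRHR cells; 10 s baseline, compound added, kinetic Ca2+ fluorescence read 1/s, agonist mode.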
TRHR PAM = TRH receptor (human) allosteric enhancement; P34981; 0.66% of 360,000 active; TRHR cells, fluo-8 calcium fluorescence, EC20 TRH enhancement; enhancement, % at 2 µM; in the data active = enhancement above about 30%
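TRHR-expressing cells loaded with fluo-8 calcium dye were read kinetically (ex 480/em 530) during compound addition, then stimulated with an EC20 of TRH (10 nM final). Enhancement of the Gq-mediated intracellular calcium response was scored.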
Hits are given with their value; i = inactive; nt = not tested or not shown. Compounds with a hit are over-represented: about 4.7% of the library has one in this group of screens. Cut-off read from the data, not from the text of the source, unless noted: active = activation above about 30%; inactive = the rest.

SMILES	D1 antagonist	D1 agonist	D1 PAM	TRHR agonist	TRHR PAM
COc1ccccc1CCNC1CCCCCC1	i	i	i	i	i
Nc1c(C(=O)Nc2ccc(Cl)c(C(F)(F)F)c2)sc2nc3c(cc12)N1CCC3CC1	i	i	i	i	i
O=S1(=O)N(Cc2ccccc2)CCCN1Cc1ccc(F)cc1Cl	-44	i	i	i	i
O=c1[nH]c(O)c(C=Nc2ccccc2[N+](=O)[O-])c(=O)[nH]1	-47	i	i	i	i
CCc1ccc(NC2=NCCCS2)cc1	i	i	i	i	i
CCCC1=Nc2cc(C(=O)NCCCN(CC)CC)ccc2Sc2ccccc21	i	i	i	i	i
CN1CCN(c2ccc([N+](=O)[O-])c3no[n+]([O-])c23)CC1	-38	33	i	i	i
CC1(C)CC(CCNCc2ccc3c(c2)OCO3)(Cc2ccccc2)CCO1 (stereo not drawn)	i	61	i	i	i
COC(=O)C(O)(c1ccc(NC(=S)NC(=O)c2ccc(Cl)cc2Cl)cc1)C(F)(F)F (stereo not drawn)	-32	31	i	i	i
CCN(CC)c1ccc(N=Cc2c(O)n(CCc3ccc(OC)c(OC)c3)c(=O)[nH]c2=O)cc1	i	40	i	i	i
COC(=O)C1=C(c2ccc(F)cc2OCc2ccccc2)C[C@@H]2CC[C@H]1N2C(=O)NCCOc1ccc(OC)cc1	i	i	i	i	i
CCc1nc(SC)ncc1C(=O)Nc1ccc(Cl)cc1C(=O)c1ccccc1	i	i	i	i	i
CC(Cc1ccccc1)NC(=O)/C=C/c1ccc(Cl)cc1 (stereo not drawn)	-32	i	i	i	i
CC(C(=O)N1CCC2(CC1)OCCO2)C1Sc2ccccc2NC1=O (stereo not drawn)	i	i	i	i	35
CCn1c(O)c(C=Nc2ccc(N3CCOCC3)cc2)c(=O)n(CC)c1=S	i	99	i	32	i
COC(=O)C(O)(c1ccc(NC(=O)NC2CCCCC2)cc1)C(F)(F)F (stereo not drawn)	i	i	i	i	i
CN1CCN(c2ccc([N+](=O)[O-])c(Sc3ccccn3)c2)CC1	-70	i	i	i	i
CCOc1cc2c(cc1OCC)-n1cccc1C(c1ccc(OC(F)F)cc1)NC2 (stereo not drawn)	i	i	i	i	i
COC(=O)C1=C(c2ccc(F)cc2OCc2ccccc2)C[C@@H]2CC[C@H]1N2C(=O)NCCc1ccc(F)cc1	-32	i	i	i	i
COc1ccc(OC)c(NP(=O)(Oc2ccccc2)Oc2ccccc2)c1	i	i	i	i	30
CN(C)c1ccc(/C=C/[N+](=O)[O-])cc1	i	92	i	31	i
CSc1ccc(/C=C/c2nc3ccccc3c(=O)n2-c2cccc(Cl)c2C)cc1	i	i	i	i	i
CCN1CCN(Cc2ccc(OC(F)(F)F)cc2)CC1	-34	i	i	i	i
CC(NCc1ccc(Cl)c(Cl)c1)C(O)c1ccccc1 (stereo not drawn)	i	i	i	i	i
Fc1ccc(NC2=NCCS2)cc1Cl	i	i	i	i	i
SMILES	D1 antagonist	D1 agonist	D1 PAM	TRHR agonist	TRHR PAM
CC1CN=C(Nc2ccc(F)c(Cl)c2)S1 (stereo not drawn)	-33	i	i	i	i
CCOC(=O)c1c(C)n(Cc2ccccc2)c2ccc(OCC(O)CNC(C)(C)C)cc12 (stereo not drawn)	i	i	i	i	i
COc1ccc(/C=C/C2=CCN(C)CC2)cc1	i	i	i	i	i
Cc1ccc(C(C)C)c(OCC(=O)N2CCN(CCc3ccncc3)CC2)c1	i	i	i	i	i
CN[C@@H]1C[C@@H](c2ccc(Cl)c(Cl)c2)c2ccccc21	-51	i	i	i	i
Cn1c(=O)n(C)c2cc(CNCCc3ccccc3)ccc21	i	i	i	i	i
CCOC(=O)C(O)(c1ccc(NC(=O)Oc2ccccc2)cc1)C(F)(F)F (stereo not drawn)	i	i	i	i	i
CSc1ncc(C(=O)Nc2ccc(Cl)cc2C(=O)c2ccccc2)c(C)n1	i	i	i	i	i
CCOC(=O)C1(CCc2ccccc2)CCN(Cc2cccc3c2OCO3)CC1	-42	i	i	i	i
CC(Cc1ccccc1)NC(N)=O (stereo not drawn)	i	i	i	i	i
COC(=O)C1=C(c2cccc(OCc3ccccc3)c2)C[C@@H]2CC[C@H]1N2C(=O)NCc1cccc(OC)c1	nt	i	i	i	i
COc1cc(O)c(C(=O)O)c(-c2cc(O)c(O)cc2C)c1	-31	i	i	i	i
CC(C)C(=O)NC(Oc1ccccc1Cl)C(Cl)(Cl)Cl (stereo not drawn)	i	i	i	i	i
N#CC(C#N)=NNc1ccc(-n2ccc(C(F)(F)F)n2)cc1	-36	33	i	i	i
CCN(CC)c1ccc(/C=C/[N+](=O)[O-])cc1	i	254	i	72	i
COC(=O)C1=C(c2cccc(OCc3ccccc3)c2)C[C@@H]2CC[C@H]1N2C(=O)NCc1ccccc1C(F)(F)F	i	i	i	i	34
Cc1cc(C)n(-c2ccc(NN=C(C#N)C#N)cc2)n1	-31	41	i	i	i
CN1C(=O)NC(=O)C2(Cc3ccccc3N3CCOCC32)C1=O (stereo not drawn)	-32	i	i	i	i
Cc1cccc(-n2c(/C=C\c3cccc(Br)c3)nc3ccccc3c2=O)c1	i	i	i	i	i
Cc1[nH]c2ccc(OCc3ccccc3)cc2c1CCN	i	i	i	i	i
OC(c1cccc(Cl)c1)(c1cccc(Cl)c1)C1CN2CCC1CC2 (stereo not drawn)	-35	52	i	i	i
CCOC(=O)C1(CCOc2ccccc2)CCN(Cc2ccccc2OC)CC1	i	i	i	i	i
CCn1c(CN2CCN(C)CC2)nc2ccccc21	i	i	i	i	i
Cc1ccc(S(=O)(=O)N(c2cc(Cl)c(O)c(Cl)c2)P(=O)(OC(C)C)OC(C)C)cc1	-33	i	i	i	i
CCN(CC)CCO	nt	i	i	i	i
CCN(CC)S(=O)(=O)c1ccc(C)c(NCC(=O)Nc2ccc(C#N)c(Cl)c2)c1	-37	i	i	i	i
CCN(CC)C(=O)N[C@H]1C[C@@H]2c3cccc4[nH]cc(c34)C[C@H]2N(C)C1	-89	i	i	i	i
COc1cc2[nH]c(=S)n(-c3ccccc3)c(=O)c2cc1OC	i	i	i	i	i
CC(C)[C@H]1C(=O)O[C@H](C(C)C)C(=O)N(C)[C@@H](C(C)C)C(=O)O[C@H](C(C)C)C(=O)N(C)[C@@H](C(C)C)C(=O)O[C@H](C(C)C)C(=O)N1C	-33	53	i	i	i
